The list shows a part of the results. A number with no mark means an inactive call. The source made the active and inactive calls.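 How the source made its calls: active means inhibition above the campaign cutoff, the mean of compounds within control limits plus 3 SD (cut at about 14% in these data); inactive means the rest.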
Biological target: Fibrinogen beta chain (Homo sapiens) (UniProt P02675)
Assay: inhibitors of Tn7 peptide binding to fibrin DD(E), confirmation, biochemical, fluorescence polarization, human fibrin, Tn7 probe (AID 720628);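 further: 100% = median FP of high control wells holding Aha-Tn7 inhibitor peptide; displacers lower polarization since freed probe rises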
Conditions: FP displacement of TRITC-Tn7 peptide from DD(E); at 8.3 µM; stronger effect = higher value; 0% set at plate's compound-well median

Chain of Fibrinogen beta chain (Homo sapiens) (P02675 whole entry, looked up): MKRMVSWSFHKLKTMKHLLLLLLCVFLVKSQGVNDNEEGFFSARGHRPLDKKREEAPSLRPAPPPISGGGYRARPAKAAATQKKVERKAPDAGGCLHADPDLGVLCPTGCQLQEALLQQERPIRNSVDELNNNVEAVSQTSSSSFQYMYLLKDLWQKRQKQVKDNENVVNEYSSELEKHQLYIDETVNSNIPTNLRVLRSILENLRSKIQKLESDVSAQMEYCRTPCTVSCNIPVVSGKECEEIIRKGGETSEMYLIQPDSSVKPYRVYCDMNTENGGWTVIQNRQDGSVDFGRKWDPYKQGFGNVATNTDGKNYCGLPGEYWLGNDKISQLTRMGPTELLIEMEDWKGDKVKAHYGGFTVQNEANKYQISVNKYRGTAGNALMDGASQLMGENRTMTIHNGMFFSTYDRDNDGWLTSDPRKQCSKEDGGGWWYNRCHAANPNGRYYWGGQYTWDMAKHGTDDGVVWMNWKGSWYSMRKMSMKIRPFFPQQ

Cc1cc2nc3c(=O)n(Cc4ccccc4)c(=O)[nH]c3nc2cc1N
inhibition: -4.02%

O=C(CSc1nnc(-c2ccccn2)n1-c1ccc(Cl)cc1)Nc1ccccc1-c1ccccc1
inhibition: 2.95%

CN1c2ccc(C=O)c3c(C=O)ccc(c23)N(C)C1(C)C
inhibition: 1.94%

OC(c1ccccc1)c1nc(-c2cnc3ccccc3c2)cs1 (centres undefined)
inhibition: 7.29%

c1cc(-c2nn[nH]n2)ccc1CN1CCCCC1
inhibition: -9.45%

O=C(Nc1ccon1)c1sc2ccccc2c1Cl
inhibition: 6.87%

COc1ccc(N=Nc2c(-c3ccc(OC)cc3)[nH]oc2=O)cc1
inhibition: -2.03%

COc1cccc(N2CC(NS(=O)(=O)c3cccs3)CC2=O)c1 (centres undefined)
inhibition: 0.77%

COc1cc(C(=S)N2CCOCC2)ccc1O
inhibition: 8.15%

Cc1cc2nc3c(=O)[nH]c(=O)nc-3n(C[C@H](O)[C@H](O)[C@H](O)CO)c2cc1C
inhibition: 53.3% (active)

CN1C(=O)c2cccc3c(N)ccc(c23)C1=O
inhibition: 30.8% (active)

O=C(COC(=O)/C=C/c1ccc(OC(F)F)cc1)NC1CCCCC1
inhibition: 6.98%

O=C(NCc1ccccc1)c1cccc(NC(=O)C2CCCCC2)c1
inhibition: 4.29%

CC(C)(C)c1cc(CN2CCN(CCC#N)CC2)cc(C(C)(C)C)c1O
inhibition: 3.96%

Oc1ccc2ccc3cccc[n+]3c2c1
inhibition: 20.3% (active)

Cc1nnc2n1N=C(c1ccc3c(c1)NC(=O)CO3)CS2
inhibition: -7.07%

CCOc1ccc(Nc2oc(Cc3ccccc3)nc2C#N)cc1
inhibition: -1.34%

COc1ccc(S(=O)(=O)c2c[nH]c(=S)[nH]c2=O)cc1Cl
inhibition: -1.93%

O=C(/C=C/c1ccccc1[N+](=O)[O-])NCC1CCCO1 (centres undefined)
inhibition: 9.76%

Cn1c(CC(=O)NNC(=O)c2ccccc2F)nc2ccccc21
inhibition: 4.13%

Cc1nn(C)cc1N1C(=O)c2cccc3c(N)ccc(c23)C1=O
inhibition: 12.5%

O=C(COC(=O)c1ccc([N+](=O)[O-])cc1Cl)NC(=O)c1ccccc1
inhibition: 2.79%

COc1ccc(-c2nc(CCNC(=O)c3ccc(Br)o3)cs2)cc1
inhibition: 1.25%

C#CCNc1ccc(C(=O)OCC)cc1
inhibition: 19.9% (active)
